Measured values taken from PubChem BioAssay AID875 (National Center for Advancing Translational Sciences (NCATS), 2007).
Screen size: about 75,000 compounds; about 35 (0.05%) were called active. A call without a number means that no potency is given here. This is one part of a sample in which actives are shown more often than they occur. Calls follow the shape of the dose curve; as a rule, active = well fitted inhibition curve with a large enough effect; inconclusive = small, poorly fitted or top-dose-only effect; inactive = no such curve, though single readings can be large or run the other way.

target: Breast cancer type 1 susceptibility protein (Homo sapiens) (UniProt P38398); assay: qHTS Assay for Inhibitors of BRCT-Phosphoprotein Interaction (Green Fluorophore); details: BRCA1 BRCT-phosphopeptide binding, green fluorescence polarization; series mostly up to 76.9 µM
Sequence (P38398 whole entry, looked up): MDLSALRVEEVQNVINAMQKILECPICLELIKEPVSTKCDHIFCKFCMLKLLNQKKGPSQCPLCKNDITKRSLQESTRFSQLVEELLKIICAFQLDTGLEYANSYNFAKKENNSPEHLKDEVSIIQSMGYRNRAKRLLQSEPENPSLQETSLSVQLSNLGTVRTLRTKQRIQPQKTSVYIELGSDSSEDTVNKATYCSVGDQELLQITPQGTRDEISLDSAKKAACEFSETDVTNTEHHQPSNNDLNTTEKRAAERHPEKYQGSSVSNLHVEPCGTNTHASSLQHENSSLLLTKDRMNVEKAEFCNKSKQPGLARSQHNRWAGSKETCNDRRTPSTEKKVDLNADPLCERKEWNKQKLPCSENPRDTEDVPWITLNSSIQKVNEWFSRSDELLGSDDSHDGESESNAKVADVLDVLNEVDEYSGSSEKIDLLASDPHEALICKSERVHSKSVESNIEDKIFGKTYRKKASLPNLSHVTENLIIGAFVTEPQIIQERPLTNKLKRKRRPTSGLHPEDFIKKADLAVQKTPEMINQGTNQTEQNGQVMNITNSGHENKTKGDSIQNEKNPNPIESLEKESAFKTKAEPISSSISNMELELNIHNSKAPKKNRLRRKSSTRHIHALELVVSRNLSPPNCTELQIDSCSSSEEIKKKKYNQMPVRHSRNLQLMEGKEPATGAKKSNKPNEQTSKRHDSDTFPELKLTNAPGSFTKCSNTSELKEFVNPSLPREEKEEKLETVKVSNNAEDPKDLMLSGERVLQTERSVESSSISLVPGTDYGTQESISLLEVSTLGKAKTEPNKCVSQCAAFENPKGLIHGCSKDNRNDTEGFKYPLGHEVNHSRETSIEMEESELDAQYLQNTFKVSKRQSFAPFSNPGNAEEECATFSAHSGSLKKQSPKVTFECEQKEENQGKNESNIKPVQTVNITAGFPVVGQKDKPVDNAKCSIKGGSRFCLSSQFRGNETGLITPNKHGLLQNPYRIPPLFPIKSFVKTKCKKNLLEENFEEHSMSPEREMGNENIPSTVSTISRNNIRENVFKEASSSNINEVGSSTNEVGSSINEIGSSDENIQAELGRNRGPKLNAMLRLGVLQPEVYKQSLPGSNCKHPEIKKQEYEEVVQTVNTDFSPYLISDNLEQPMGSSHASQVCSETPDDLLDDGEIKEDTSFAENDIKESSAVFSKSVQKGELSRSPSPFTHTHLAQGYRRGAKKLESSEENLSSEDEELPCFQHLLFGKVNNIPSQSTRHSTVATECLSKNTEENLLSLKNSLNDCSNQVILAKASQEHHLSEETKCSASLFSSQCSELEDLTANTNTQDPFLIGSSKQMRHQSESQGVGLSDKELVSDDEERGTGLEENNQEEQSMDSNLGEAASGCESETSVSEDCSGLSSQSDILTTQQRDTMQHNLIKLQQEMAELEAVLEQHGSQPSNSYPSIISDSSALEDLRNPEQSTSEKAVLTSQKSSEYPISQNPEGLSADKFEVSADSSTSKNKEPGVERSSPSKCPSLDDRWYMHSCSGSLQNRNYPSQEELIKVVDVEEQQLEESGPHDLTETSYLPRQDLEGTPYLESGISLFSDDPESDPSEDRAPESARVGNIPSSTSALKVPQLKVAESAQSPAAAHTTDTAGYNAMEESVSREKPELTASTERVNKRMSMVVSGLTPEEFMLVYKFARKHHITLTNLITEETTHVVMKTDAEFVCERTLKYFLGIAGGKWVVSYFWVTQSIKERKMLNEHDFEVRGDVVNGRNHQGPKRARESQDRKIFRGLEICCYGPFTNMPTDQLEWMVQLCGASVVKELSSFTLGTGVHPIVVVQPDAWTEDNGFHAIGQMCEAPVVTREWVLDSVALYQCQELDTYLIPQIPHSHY
Procedure: NIH Molecular Libraries Screening Centers Network [MLSCN]
NIH Chemical Genomics Center [NCGC]
PI Name: Natarajan, Amarnath; University of Texas
A complex of BRCT (C-terminal portion of BRCA1, MW ~35 kDa, His-tagged) and fluorescently labeled pBACH1 phosphorylated 10 aa peptide fragment of BACH1, a helicase implicated in DNA repair, is incubated with library members. Inhibitors of BRCT-pBACH1 binding are detected by a decrease in the fluorescence polarization (FP) of the fluorophore. In order to minimize the effect of fluorescence artifacts and to increase the overall robustness of the screen, the compound library members were incubated in separate reactions with fluorescein labeled probe-protein complexes. Protein and labeled probes were supplied by Dr. Amarnath Natarajan, Department of Pharmacology and Toxicology, University of Texas Medical Branch Galveston, TX.
Assay Buffer: 16mM Na2HPO4, 4 mM NaH2PO4, 150 mM NaCl, 1 mM EDTA, 1 mM DTT, 0.02% NaN3, and 0.01% Tween 20 at pH 7.3.
100 nM labeled decapeptide/250 nM protein in columns 1, 2, 5 - 48. Titration of unlabeled decapeptide control (from 10 mM, then 1:2 dilution in duplicate) pin-transferred to column 2, rows 1 to 16. Column 1 is neutral.
Three uL of reagents were dispensed to 1536-well Greiner black solid-bottom plates. Compounds and controls (23 nL) were transferred
via Kalypsys PinTool. The plates were incubated for 12 min at room temperature, and then read on ViewLux (Perkin-Elmer) High throughput CCD imager using FITC for the fluorescein-labeled decapeptide probe polarization filter sets. During dispense, reagent bottles were kept submerged into 4 deg C water bath and all liquid lines were covered with aluminum foil to minimize probe and protein degradation. All screening operations were performed on a Kalypsys robotic system (Kalypsys, Inc., San Diego, CA) containing one RX-130 and two RX-90 anthropomorphic robotic arms. The timing and order of assay plates passing through the screening system were adjusted such that each compound library plate was assayed against the fluorescein- and rhodamine-labeled assay systems at immediately adjacent time points.
Potency is read from the fitted curve at half-maximal effect.

SMILES	activity change, negative = inhibition	Potency
Fc1ccc(-c2ccc(-c3nn4c(-c5ccco5)nnc4s3)o2)cc1	inactive	–
CCOC(=O)Nc1ccccc1N1C(=O)c2ccccc2C1=O	inactive	–
CCOC(=O)C1C(=O)OC2(CCCC2)C1C(=O)OCC (stereo not given)	inactive	–
CCOC(=O)c1cc2n(c1C)-c1ccccc1C2=O	inactive	–
C/C(=C\C(=O)c1ccccc1)Nc1cccc(O)c1	inactive	–
Cc1cc(C(=O)Nc2c(C)n(C)n(-c3ccccc3)c2=O)cs1	inactive	–
COC(=O)c1ccc(CN(c2ccccc2OC)S(=O)(=O)c2cccs2)o1	inactive	–
O=C(Nc1ccccc1N1CCCCC1)c1ccc2nccnc2c1	inactive	–
COc1cccc([C@H]2Oc3ccc(OC)cc3/C(=N\OCC[C@@H]3C=C[C@H](OC(C)=O)[C@H](COC(C)=O)O3)[C@@H]2O)c1	1.43% [at 15.4 µM] (inactive)	–
Cn1cccc1C(=O)N1CCC[C@@]2(CCN(Cc3nccs3)C2)C1	inactive	–
CN(CCOc1ccc(CC2SC(=O)NC2=O)cc1)c1ccccn1 (stereo not given)	-0.73% [at 3.08 µM] (inactive)	–
COc1cccc(CNC(=O)C2CCN(S(=O)(=O)c3cccc4cccnc34)CC2)c1	inactive	–
O=P(c1ccc2c(c1)OCCO2)(N1CCOCC1)N1CCOCC1	inactive	–
CCOc1ccc(NC(=O)Nc2cc(C)ccc2OC)cc1	inactive	–
CN(C)CCNC(=O)C(C(=O)c1ccccc1)n1ccccc1=O (stereo not given)	inactive	–
COc1cc([C@H]2c3cc4c(cc3[C@@H](O[C@@H]3O[C@H]5CO[C@@H](C)O[C@]5(O)C[C@H]3O)[C@@H]3COC(=O)[C@H]23)OCO4)cc(OC)c1O	inactive	–
CC(=O)c1sc2nc(SCC(=O)N3CCCCC3)[nH]c(=O)c2c1C	inactive	–
O=C(O)C1CCN1C1CCCCC1 (stereo not given)	inactive	–
CC(=O)OCC(=O)[C@@]1(O)CCC2C3CCC4=CC(=O)CC[C@@]4(C)[C@]3(F)C(O)C[C@]21C (stereo not given in full)	-2.43% [at 3.08 µM] (inactive)	–
Cc1ccc(C)c(NC(=O)C2CC(=O)N(C(C)C)C2)c1 (stereo not given)	inactive	–
CCCOC(=O)Cc1c(O)c2ccccc2[nH]c1=O	inactive	–
O=[n+]1c2c(n([O-])c3cc(Br)ccc31)CCC2	inactive	–
COc1ccc2c(c1)C=CC1(O2)N(CCO)c2ccccc2C1(C)C (stereo not given)	inactive	–
CCN(CC)C(=O)CSc1nnc(-c2cnccn2)n1-c1ccc(C)cc1	inactive	–
Cc1cc(NC(=O)COC(=O)c2ccc(F)c(S(=O)(=O)N3CCOCC3)c2)no1	inactive	–

SMILES	activity change, negative = inhibition	Potency
COc1ccc(-c2oc3cc(OC)ccc3c2C(=O)c2ccc(C#N)cc2)cc1	inactive	–
CN1CCCC1CCO[C@@](C)(c1ccccc1)c1ccc(Cl)cc1 (stereo not given in full)	-4.61% [at 3.08 µM] (inactive)	–
CC1=C(C(=O)Nc2ccccc2)C(c2cccs2)C(C#N)=C(SCC#N)N1 (stereo not given)	inactive	–
O=c1c(O)c(-c2ccc(O)cc2)oc2ccccc12	-3.22% [at 3.08 µM] (inactive)	–
CCN(CC)S(=O)(=O)c1ccc2nc(CSc3nnnn3-c3ccc(O)cc3)[nH]c2c1	inactive	–
Cn1c(SCC(=O)Nc2cccc(NC(=O)c3cccs3)c2)nnc1-c1ccncc1	inactive	–
CO[C@H]1COC(=O)[C@@H](C)NC(=O)C/C=C\[C@@H](C)[C@H](OC)COC(=O)C/C=C\[C@@H]1C	-2.28% [at 15.4 µM] (inactive)	–
CCCOc1cccc(C(=O)Nc2nnn(CCC)n2)c1	inactive	–
CC(C)NC(=O)N1CC[C@@]2(CCCN(C(=O)c3cccc(F)c3)C2)C1	inactive	–
CN(C)CCOC(=O)C(c1ccccc1)C1(O)CCCC1 (stereo not given)	-1.8% [at 3.08 µM] (inactive)	–
COc1ccccc1CNC(=O)C1CCN(S(C)(=O)=O)CC1	inactive	–
O=C(c1csnn1)N1CCC[C@@]2(CCN(Cc3nccs3)C2)C1	inactive	–
S=c1[nH]nc(SCc2ccccc2Cl)c2[nH]cnc12	-0.607% [at 15.4 µM] (inactive)	–
O=C1OC(C(O)CO)C(O)=C1O (stereo not given)	-0.826% [at 3.08 µM] (inactive)	–
O=C(c1cnccn1)N1CCC2(CCN(Cc3cc(C(F)(F)F)cc(C(F)(F)F)c3)CC2)CC1	inactive	–
CCC1CCCCN1C(=O)Nc1cccc(NC(=O)N2CCCCC2CC)c1 (stereo not given)	inactive	–
CC(=O)c1ccc(-n2nnnc2SCC(=O)N2CCN(C(=O)c3ccco3)CC2)cc1	inactive	–
CC(=O)O[C@]1(C(C)=O)CC[C@@H]2[C@@H]3C=C(C)C4=CC(=O)CC[C@@]4(C)[C@H]3CC[C@]21C	inactive	–
O=C(C(Cc1ccccc1)n1cccc1)N1CCN(C2CCCCC2)CC1 (stereo not given)	inactive	–
CCOC(=O)C1=C(CNC2CCCCC2)NC(=O)NC1c1cc(C)ccc1C (stereo not given)	inactive	–
COc1ccc(OC)c(C(=O)c2ccc(C(=O)O)cc2)c1	inactive	–
C(=C\c1ccccc1)/CSc1nnc(-c2cccnc2)n1Cc1ccco1	inactive	–
CC1CCN(c2nc3c(c(=O)[nH]c(=O)n3C)n2CCCc2ccccc2)CC1	inactive	–
O=S(=O)(NCc1cccnc1)c1ccc(Br)s1	inactive	–
COc1cc2c(cc1O)C(SC)=NC(C)(C)C2	inactive	–

SMILES	activity change, negative = inhibition	Potency
CCOc1ccc(OCC)c(NC(=O)CN(C)S(=O)(=O)c2cccc3nsnc23)c1	inactive	–
CC(=O)N(Cc1cccs1)C1CCOC(C)(C)C1 (stereo not given)	inactive	–
Cc1cc(N=CC2=C(O)CCCC2=O)no1	inactive	–
CCCCCCCCCc1ccc(OCCOCCOCCOCCOCCOCCOCCOCCOCCO)cc1	inactive	–
O=C(CCC(=O)N1CCN(S(=O)(=O)c2ccccc2)CC1)NC1CCCc2ccccc21 (stereo not given)	inactive	–
COC(=O)[C@@H]1C[C@@]2(O)[C@H](O)[C@H](O)[C@H](O)C[C@H]2N1CC1CCCCC1	inactive	–
CCSc1ncnc2c(C#N)c3n(c12)CCCCC3	inactive	–
CCOC(=O)c1cc2n(c1N)-c1ccccc1C2=O	–	15.8 µM (active)
FC(F)(F)c1ccc(CN2C[C@@H]3C(c4ccccc4)C4(c5ccccc5)CC3(C4)[C@H]2c2ccccc2)cc1 (stereo not given in full)	inactive	–
C=CCn1c(COc2ccccc2C)nnc1SCC(=O)O	inactive	–
CCOC(=O)N1CCN(C(=O)C2CC(c3ccc(F)cc3)=NO2)CC1 (stereo not given)	inactive	–
CCOc1ccccc1N(CC(=O)NC1CCCCC1)C(=O)CCCC(=O)Nc1ccccn1	inactive	–
COC(=O)Nc1ccc(S(=O)(=O)N(C)CC(F)(F)C(F)F)cc1	inactive	–
CCc1nc(Nc2ccc3nccnc3c2)c2oc3ccccc3c2n1	inactive	–
Cc1cc(/C=N/n2cnnc2)c(C)n1-c1cccc(C(=O)O)c1	inactive	–
Cc1ccc(S(=O)(=O)N2CCC(C(=O)N[C@@H](C)C(=O)NCCc3ccccc3)CC2)cc1	inactive	–
CC(=O)Nc1ccc(S(=O)(=O)N2CCSCC2)cc1	inactive	–
CCCN1[C@H](C(=O)OC)C[C@@]2(O)[C@@H](O)[C@@H](O)[C@@H](O)C[C@@H]12	inactive	–
Cc1cccc(-c2cc(=O)c3cc(C)ccc3o2)c1	inactive	–
Cn1c(=O)c2c(ncn2CC(=O)N2CCN(c3ccccc3)CC2)n(C)c1=O	inactive	–
COc1ccc2c(=O)cc(-c3ccccc3)oc2c1O	inactive	–
O=S(=O)(/C=C/c1ccccc1)NCCc1ccccn1	inactive	–
CCN(CC)CCNC(=O)Cn1cnc2sc(C)c(S(=O)(=O)N3CCOCC3)c2c1=O	inactive	–
CCOc1ccc2[nH]c(=O)c(CN(Cc3nnnn3CCc3ccccc3)CC3CCCO3)cc2c1 (stereo not given)	inactive	–
COC(=O)c1ccc(C23CC4(C2)[C@H](CN(Cc2cccnc2)[C@@H]4c2ccccc2)C3c2ccc(Cl)nc2)cc1 (stereo not given in full)	inactive	–
